Test results published in PubChem BioAssay.
For part of these data: Potency and affinity values are given separately. Activity calls are given as the source filed them. Unless noted, the limit is not given here; nearly all actives have IC50 up to about 0.91 µM.

target: Protein kinase 7 (PK7), Plasmodium falciparum 3D7 (PF3D7_0213400) (UniProt Q7YTF7); assay: inhibition of Plasmodium PK7 catalytic activity – biochemical, TCAMS antimalarial set, Kinase-Glo luminescence (AID 1159587; call rule not given here); settings: recombinant PfPK7, Kinase-Glo ATP depletion luminescence
Sequence (Q7YTF7 1-343): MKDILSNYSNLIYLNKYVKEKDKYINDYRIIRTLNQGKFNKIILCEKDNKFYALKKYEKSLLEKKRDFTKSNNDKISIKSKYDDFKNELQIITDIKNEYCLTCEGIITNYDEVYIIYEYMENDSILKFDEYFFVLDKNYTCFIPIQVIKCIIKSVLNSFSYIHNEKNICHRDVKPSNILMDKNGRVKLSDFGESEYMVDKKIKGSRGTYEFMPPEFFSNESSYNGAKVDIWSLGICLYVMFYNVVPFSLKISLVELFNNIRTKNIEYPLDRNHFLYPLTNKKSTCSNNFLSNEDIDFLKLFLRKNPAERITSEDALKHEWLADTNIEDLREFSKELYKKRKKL

outcome, inactive:
CCCCCCOc1ccc(C(=O)NCCCC2CCN(CCCCCNC(=O)C=Cc3ccc(Cl)c(Cl)c3)CC2)cc1
COc1cc(NC(=O)NC(CCN2CCC3(CCc4ccccc43)CC2)c2ccc(Cl)c(Cl)c2)cc(OC)c1OC (centres undefined)
Nc1nc(N)c2c(ccc3c2ccn3Cc2ccc(-c3ccccc3)cc2)n1
COc1ccc(-c2ccc(NC(=O)c3ccc(F)cc3)cc2)cc1CNC(C)C
O=c1cc(NCCCNCc2cc3ccc(Br)cc3s2)[nH]c2ccccc12
O=C(NCC1CCC(C(=O)NCc2cccc(C(F)(F)F)c2)CC1)c1ccc(O)c(-c2ccc(Cl)c(Cl)c2)c1 (centres undefined)
COc1ccc(-c2cc(-c3nc4ccc(CN)cc4[nH]3)c(=O)n(C)c2)cc1OC
CCCC(CCC)n1ccc2c3c(N)nc(N)nc3ccc21
CC(C)(C)c1ccc(NC(=O)c2ccc(CN3CCCN(Cc4ccsc4)CC3)cc2)cc1
CN(C)Cc1cccc(CNC(=O)c2sccc2OCc2ccc(Cl)cc2)c1
COc1cccc(NC(=O)c2nc(N3CCN(c4ccncc4)CC3)ccc2Cl)c1
O=C(Nc1cccc(-c2cccc(-c3nc4ccc(C(F)(F)F)cc4[nH]3)c2)c1)Nc1ccc(F)c(F)c1F
COc1cc2nc(N3CCC(c4ccccc4)CC3)nc(NCc3ccc(=O)[nH]c3)c2cc1OC
Cc1cc(=O)c(-c2ccc(Oc3cccc(Cl)c3)cc2)c(C)[nH]1

target: Calcium-dependent protein kinase 4 (Plasmodium falciparum (isolate 3D7)) (UniProt Q8IBS5); assay: PfCDPK4 kinase inhibitors, biochemical, TCAMS library (AID 1159588); settings: recombinant PfCDPK4, Kinase-Glo ATP depletion luminescence
Sequence (Q8IBS5 whole entry, looked up): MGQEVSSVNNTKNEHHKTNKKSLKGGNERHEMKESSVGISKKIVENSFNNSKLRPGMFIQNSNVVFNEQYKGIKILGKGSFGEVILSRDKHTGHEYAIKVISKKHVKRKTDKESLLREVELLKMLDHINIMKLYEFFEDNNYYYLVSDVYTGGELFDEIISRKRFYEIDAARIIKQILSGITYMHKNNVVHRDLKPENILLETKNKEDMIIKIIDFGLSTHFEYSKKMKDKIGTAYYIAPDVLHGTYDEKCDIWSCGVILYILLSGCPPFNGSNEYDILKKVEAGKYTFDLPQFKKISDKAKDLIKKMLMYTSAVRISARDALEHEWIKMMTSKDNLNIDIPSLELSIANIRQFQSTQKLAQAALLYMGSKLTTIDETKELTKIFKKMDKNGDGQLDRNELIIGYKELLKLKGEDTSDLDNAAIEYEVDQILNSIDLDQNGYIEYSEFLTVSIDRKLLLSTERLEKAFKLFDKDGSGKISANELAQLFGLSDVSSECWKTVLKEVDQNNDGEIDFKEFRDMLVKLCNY

outcome, inactive:
O=C(Nc1nc2cc(S(=O)(=O)NCCc3ccc(F)cc3)ccc2n1CCCn1ccnc1)c1ccc(Cl)cc1
Cc1[nH]c(C)c(C(F)(F)F)c(=O)c1-c1ccc(Oc2ccc(OC(F)(F)F)cc2)cc1
COc1ccc(CNCc2cccc(-c3cccc(-c4nc5c(C)cccc5[nH]4)c3)c2)cc1
CC(C)(C)c1ccc(C(=O)NC2CCC(CCN3CCc4ccc(S(C)(=O)=O)cc4CC3)CC2)cc1C(F)(F)F (centres undefined)
CCCCCCc1cc(Oc2c(I)cc(C[C@H](N)C(=O)O)cc2I)ccc1O
CN(C)Cc1cccc(-c2ccc3ccnc(N)c3c2)c1
CN1CCN(CCc2ccc3nc(-c4csc(Cc5cc(Cl)ccc5OCc5ccccc5)n4)[nH]c3c2)CC1
COc1ccc(C=NNc2ccnc3cc(F)c(C)cc23)c2ccccc12
Cc1nc(N)nc(N)c1OCc1cccc2c1ccc1ccccc12
Cc1nc(Nc2ccc(F)cc2)nc(N2CCc3cc(O)ccc3C2C)c1C (centres undefined)
CNc1ccc(CNCc2ccc(-c3ccc(-c4nc5ccc(C(F)(F)F)cc5[nH]4)s3)cc2)cc1
NCc1ccc(CNCc2cccc(-c3ccc(-c4nc5ccccc5[nH]4)cc3)c2)cc1
CCN(CC)Cc1ccc2c(=O)cc(CCc3cccc(F)c3F)n(CC(=O)N(Cc3ccc(-c4ccc(C(F)(F)F)cc4)cc3)C(C)C)c2c1
O=C(/C=C/c1ccc(Cl)c(Cl)c1)NCCCCCCN1CCN(C(=O)Nc2ccc(C(F)(F)F)cc2)CC1
Cc1[nH]c(C)c(-c2ccc(C(=O)c3ccccc3)cc2)c(=O)c1Br
Cc1cnc(C(=O)Nc2ccc(-c3cccc(-c4nc5ccccc5[nH]4)c3)cc2)cn1
FC(F)(F)c1ccc2nc(-c3ccc(-c4cccc(CN5CCN(c6ccncc6)CC5)c4)cc3)[nH]c2c1
O=C(c1cccs1)N(Cc1cccc(-c2ccc(CNCCc3ccccc3)cc2)c1)C1CCN(Cc2ccccc2)CC1
CCN(CC)CCN(Cc1ccc(-c2ccc(C(F)(F)F)cc2)cc1)C(=O)c1c[nH]c2ccc(Br)cc12
Cc1ccc(S(=O)(=O)NC2=NC(C)(C)N(OCc3ccc(Cl)c(Cl)c3)C(N)=N2)cc1
COc1ccc(NC(=O)Nc2nc3ccccc3s2)cc1N1CCN(C)CC1
CCN1CCC(N(Cc2ccc(-c3ccc(C(F)(F)F)s3)cc2)C(=O)Cn2c(CCc3cccc(F)c3F)nc(=O)c3ccccc32)CC1
CC(C)c1cc(C(=O)N[C@@H](Cc2ccccc2)[C@H](O)CNC2CCCCC2)cc(N2CCCC2=O)c1
Cc1ccc(NC(=O)c2ccc3nccnc3c2)cc1OC1CCN(Cc2ccc(F)cc2)CC1
CC(=O)Nc1ccc(CCNC(C)Cc2ccc(C(=O)Nc3ccc(CC(C)NCCc4cccc(Cl)c4)cc3)cc2)cc1 (centres undefined)
CN(C)Cc1cccc(-c2ccc(NC(=O)c3ccc4c(=O)n(CCN5CCCCC5)cnc4c3)cc2)c1
CCCCCCOc1ccc(C(=O)NCCCC2CCN(CCCCCNC(=O)C=Cc3ccc(Cl)c(Cl)c3)CC2)cc1
COc1cc(NC(=O)NC(CCN2CCC3(CCc4ccccc43)CC2)c2ccc(Cl)c(Cl)c2)cc(OC)c1OC (centres undefined)
Nc1nc(N)c2c(ccc3c2ccn3Cc2ccc(-c3ccccc3)cc2)n1
COc1ccc(-c2ccc(NC(=O)c3ccc(F)cc3)cc2)cc1CNC(C)C
O=c1cc(NCCCNCc2cc3ccc(Br)cc3s2)[nH]c2ccccc12
O=C(NCC1CCC(C(=O)NCc2cccc(C(F)(F)F)c2)CC1)c1ccc(O)c(-c2ccc(Cl)c(Cl)c2)c1 (centres undefined)
COc1ccc(-c2cc(-c3nc4ccc(CN)cc4[nH]3)c(=O)n(C)c2)cc1OC
CCCC(CCC)n1ccc2c3c(N)nc(N)nc3ccc21
CC(C)(C)c1ccc(NC(=O)c2ccc(CN3CCCN(Cc4ccsc4)CC3)cc2)cc1
CN(C)Cc1cccc(CNC(=O)c2sccc2OCc2ccc(Cl)cc2)c1
COc1cccc(NC(=O)c2nc(N3CCN(c4ccncc4)CC3)ccc2Cl)c1
O=C(Nc1cccc(-c2cccc(-c3nc4ccc(C(F)(F)F)cc4[nH]3)c2)c1)Nc1ccc(F)c(F)c1F
COc1cc2nc(N3CCC(c4ccccc4)CC3)nc(NCc3ccc(=O)[nH]c3)c2cc1OC
Cc1cc(=O)c(-c2ccc(Oc3cccc(Cl)c3)cc2)c(C)[nH]1
